These results are taken from PubChem BioAssay (NCATS).

Inconclusive results are not listed. Activity calls are given as the source filed them. Calls come from the whole dose curve; as a rule, active = well fitted cell-killing curve with a large enough effect; inconclusive = small, poorly fitted or top-dose-only effect; inactive = flat fitted curve, though single readings scatter.
% is set by controls: 0 for no effect and ±100 for the full control effect.

A short description of this assay: qHTS of pediatric cancer cell lines to identify multiple opportunities for drug repurposing: Primary screen for TC32 cells (AID 1347089). Note: nearly all actives have a fitted effect of over 60% in size. The conditions noted are these: TC32 Ewing sarcoma viability, CellTiter-Glo luminescence, 48 h; series mostly up to 45.8 µM; activity change, negative = cytotoxic: at the top concentration. The text has this: Drug repurposing or repositioning has been offered as a strategy for drug development in oncology programs. This approach has special potential for childhood cancers and other rare or orphan diseases, where the expected return on new drug development has been a disincentive to pharmaceuticals.
In this project we exploit the poly-pharmacology of drugs to discover new indications via phenotypic screening of a panel of 19 well-characterized cell lines derived from solid tumors seen in children and adolescents. The goal is to identify approved drugs with previously unrecognized anticancer properties that has the potential to reveal new mechanisms and biological processes involved in carcinogenesis or drug resistance. We employed a titration-based paradigm (quantitative high-throughput screening or qHTS), where all compounds were tested at multiple concentrations for their effect on cell viability. Concentration-response curves (CRCs) were derived directly from the primary screen, and both potency and efficacy values were used to identify compounds with robust bioactivity profiles. We screened the NIH Chemical Genomics Center (NCGC) Pharmaceutical Collection (NPC) and Mechanism Interrogation Plate (MIPE) small molecule collections of approved and investigational compounds against these cell lines; and measured metabolically active cells after 48 hours of compound treatment as a proxy for cell viability.
Assay Submitter: Nathalia J. Martinez, National Center for Advancing Translational Sciences, National Institutes of Health, Rockville, MD, USA; email: natalia.martinez@nih.gov
[1] Shen, M et al. Quantitative high-throughput phenotypic screening of pediatric cancer cell lines identifies multiple opportunities for drug repurposing. Oncotarget 2017 Dec 19;9(4):4758-4772. PMID 29435139.
The cells were obtained from University of North Carolina (UNC), Pediatric Preclinical Testing Program (PPT), and Coriell Institute (CI).
qHTS cell viability assay:
Cells were assayed in growth media at a density of 500-1,000 cells/well. Five microliters of cells were dispensed into 1,536-well, white, solid-bottom, TC-treated plates (Greiner Bio One) using a multidrop dispenser and incubated at 37 degrees C, 5% CO2, under a humidified atmosphere for 5 hours. Twenty-three nanoliters of compounds and controls (neutral control DMSO or positive control bortezomib at final concentration of 2.3 uM) were subsequently transferred by Kalypsys pintool. For primary screens, the MIPE collection was tested at 11-point dilutions (final concentrations range from 0.78 nM to 46 µM) and the NPC collection at 8-point dilutions (final concentrations range from 0.59 nM to 46 µM). Compounds tested in follow-up screens were assayed at 11-point dilutions. Cells were incubated for 48 hours, followed by addition of 3 uL of CellTiter-Glo (Promega). After a 15min incubation at room temperature, samples were analyzed for luminescence intensity using a ViewLux High-throughput CCD imager equipped with clear filters.
In the case of `CC[C@@]1(c2ccccc2)NC(=O)N(C)C1=O`, the “activity change, negative = cytotoxic” value is 17.8% (inactive).

Take `CC(C)C(=O)c1c(C(C)C)nn2ccccc12`: the “activity change, negative = cytotoxic” value is 6.36% (inactive).

Take `CCCCOc1cc(C(=O)OCCN(CC)CC)ccc1N`: the “activity change, negative = cytotoxic” value was 6.74% (inactive).

Take `Cc1cc2c(cc1S(N)(=O)=O)S(=O)(=O)CCC2`: the “activity change, negative = cytotoxic” value was 13.6% (inactive).

Turning to `O=Cc1ccccc1C=O`, the “activity change, negative = cytotoxic” value is 5.92% (inactive).

As to `NC(=O)c1ncn([C@@H]2O[C@H](CO)[C@@H](O)[C@H]2O)n1`, the “activity change, negative = cytotoxic” value was 8.91% (inactive).

As to `NC(=O)N/N=C/c1ccc([N+](=O)[O-])o1`, the “activity change, negative = cytotoxic” value was 5.75% (inactive).

As to `C=CCn1c(=O)n([C@@H]2O[C@H](CO)[C@@H](O)[C@H]2O)c2nc(N)[nH]c(=O)c21`, the “activity change, negative = cytotoxic” value was 16.4% (inactive).

Consider `Cc1cc(C(C#N)c2ccc(Cl)cc2)c(Cl)cc1NC(=O)c1cc(I)cc(I)c1O` (stereo not given), for which the “activity change, negative = cytotoxic” value is -8.63% (inactive).

Take `C[C@]12CC[C@@H]3c4ccc(O)cc4CC[C@H]3[C@@H]1CC[C@@H]2OC(=O)CCC1CCCC1`: the “activity change, negative = cytotoxic” value was 8.99% (inactive).

In the case of `CN1CCCCC1CCN1c2ccccc2Sc2ccc(S(C)=O)cc21` (stereo not given), the “activity change, negative = cytotoxic” value is 3.99% (inactive).

Consider `CC1(C)CO[C@@H](CC(=O)O)CN1`, for which the “activity change, negative = cytotoxic” value is 9.52% (inactive).

As to `OC[C@H]1O[C@@H](O[C@@H]2[C@@H](CO)O[C@](O)(CO)[C@H]2O)[C@H](O)[C@@H](O)[C@H]1O`, the “activity change, negative = cytotoxic” value is 4.69% (inactive).

On to `NC(=O)NNc1ccccc1`, for which the “activity change, negative = cytotoxic” value was -0.292% (inactive).

For the compound `CCOC(=O)c1ccc(O)cc1`, the “activity change, negative = cytotoxic” value was 9.81% (inactive).

In the case of `COc1ccccc1O`, the “activity change, negative = cytotoxic” value is 8.57% [at 92.2 µM] (inactive).

In the case of `CCOC(CN1CCN(CC(C)C(=O)c2ccccc2)CC1)c1ccccc1` (stereo not given), the “activity change, negative = cytotoxic” value was 7.15% [at 16 µM] (inactive).

As to `CS(=O)(=O)c1ccc([C@@H](O)[C@@H](CF)NC(=O)C(Cl)Cl)cc1`, the “activity change, negative = cytotoxic” value is 1.8% (inactive).

Turning to `Cc1cccc(Nc2cc(Cl)nc(SCC(=O)O)n2)c1C`, the “activity change, negative = cytotoxic” value is 3.71% (inactive).

`CCn1cc(C(=O)O)c(=O)c2cnc(N3CCNCC3)nc21`: the “activity change, negative = cytotoxic” value was 7.59% (inactive).

Regarding `CNCCC(Oc1ccc(C(F)(F)F)cc1)c1ccccc1` (stereo not given), the “activity change, negative = cytotoxic” value was 4.63% (inactive).

In the case of `CC1(C)S[C@@H]2[C@H](NC(=O)Cc3ccccc3)C(=O)N2[C@H]1C(=O)O` (tested in a mixture with another compound), the “activity change, negative = cytotoxic” value was 14.7% (inactive).

As to `Oc1ccc(C(O)CNCCCCCCNCC(O)c2ccc(O)c(O)c2)cc1O` (stereo not given), the “activity change, negative = cytotoxic” value is 12.4% (inactive).

Turning to `OCc1cc(C(O)CNCCCCCCOCCCCc2ccccc2)ccc1O` (stereo not given), the “activity change, negative = cytotoxic” value is 3.21% (inactive).

As for `CCN(CC)CCSC(=O)C(c1ccccc1)c1ccccc1`, the “activity change, negative = cytotoxic” value is -0.775% (inactive).

In the case of `C[C@@H]1CC[C@@]2(OC1)O[C@H]1C[C@H]3[C@@H]4CC[C@H]5C[C@@H](O)CC[C@]5(C)[C@H]4CC(=O)[C@]3(C)[C@H]1[C@@H]2C`, the activity change, negative = cytotoxic is 10.8% [at 4.81 µM] (inactive).

`CC(CN1c2ccccc2Sc2ccccc21)N(C)C` (stereo not given): the “activity change, negative = cytotoxic” value was 1.23% (inactive).

Turning to `CCCCN(CCCC)CCCOC(=O)c1ccc(N)cc1`, the “activity change, negative = cytotoxic” value was 12.3% (inactive).

Regarding `COC(=O)[C@H]1[C@H]2C[C@@H]3c4[nH]c5cc(OC)ccc5c4CCN3C[C@H]2C[C@@H](OC(=O)COc2ccc(OC)cc2)[C@@H]1OC`, the “activity change, negative = cytotoxic” value is 5.99% (inactive).

For `O=C1NC(=O)[C@@]2(CCOc3ccc(F)cc32)N1`, the “activity change, negative = cytotoxic” value is -4.17% (inactive).

With `Cc1cccc(C)c1NC(=O)CN(CC(=O)O)CC(=O)O`, the “activity change, negative = cytotoxic” value is 7.54% (inactive).

As to `NC(CSCC(=O)O)C(=O)O` (stereo not given), the “activity change, negative = cytotoxic” value was 2.29% (inactive).

With `NCC(=O)CCC(=O)O`, the “activity change, negative = cytotoxic” value is 7.54% (inactive).

On to `CC(C(O)c1ccc(O)cc1)N1CCC(Cc2ccccc2)CC1` (stereo not given), for which the “activity change, negative = cytotoxic” value is 2.2% (inactive).

Turning to `O=C(O)[C@@H]1CSCN1`, the “activity change, negative = cytotoxic” value is 3.23% (inactive).

With `CN(C)CCC=C1c2ccccc2CCc2ccccc21`, the “activity change, negative = cytotoxic” value was 2.03% (inactive).

Turning to `CCOC(=O)[C@H](CCc1ccccc1)N[C@@H](C)C(=O)N1C(=O)N(C)C[C@H]1C(=O)O`, the “activity change, negative = cytotoxic” value was 5.96% (inactive).

Turning to `c1ccc(CN(CC2=NCCN2)c2ccccc2)cc1`, the “activity change, negative = cytotoxic” value is 3.42% (inactive).

Take `CC(C)(C(=O)O)c1ccc(C(O)CCCN2CCC(C(O)(c3ccccc3)c3ccccc3)CC2)cc1` (stereo not given): the “activity change, negative = cytotoxic” value is 10.7% (inactive).

In the case of `C[C@H](NC(CCc1ccccc1)C(=O)O)C(=O)N1CCC[C@H]1C(=O)O` (stereo not given in full), the “activity change, negative = cytotoxic” value is 11.5% (inactive).
